# GCN5L2 inh = inhibitors of human GCN5L2 histone acetyltransferase. Q92830. GCN5L2 HAT assay, ThioGlo1 CoA-SH fluorescence. Potency, µM (series often up to 58.9 µM), for inactives: top-dose activity change, negative = inhibition, actives largely listed as inhibitors. 0.21% of 390,000 active. AID 504327; note: potency is the fitted concentration of half-maximal effect; % is set by controls: 0 for no effect and ±100 for the full control effect
#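 Preincubate 20nM GCN5L2 with compound 15 min, RT → add 50uM ThioGlo1 + 75uM H3(1-25) + 70uM acetyl-CoA → read fluorescence 0 and 20 min. Primary qHTS; fluorescent artifacts likely.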
# PLK1 PBD block = inhibitors of human PLK1 polo-box domain binding; Potency, µM, without a hit: max response, negative = inhibition, usual class: inhibitors; Plk1 PBD binding of FITC phosphopeptide, fluorescence polarization; 2.8% of 360,000 active; P53350; AID 720504; note: potency is the fitted concentration of half-maximal effect; series mostly up to about 57 µM; % is set by controls: 0 for no effect and ±100 for the full control effect; nearly all actives have a fitted effect of over 65% in size
# JMJD2A Tudor = JMJD2A Tudor domain (human) inhibition. 4.4% of 390,000 active. Potency, µM (titrated, usually from 114 µM), inactives show top-dose activity change, negative = inhibition, actives largely listed as inhibitors. O75164. AlphaScreen JMJD2A-Tudor / H3K4me3 peptide binding; note: potency is the fitted concentration of half-maximal effect; % is set by controls: 0 for no effect and ±100 for the full control effect; nearly all actives have a fitted effect of over 50% in size
# HP1b chromo inh = inhibitors of HP1-beta chromodomain binding to methylated histone tails; 0.56% of 390,000 active; Potency, µM (highest dose often 114 µM), for inactives: at the top dose activity change, negative = inhibition, hits mostly inhibitors; AlphaScreen HP1-beta / biotin-H3K9me3 peptide binding; AID 540317; note: potency is the fitted concentration of half-maximal effect; nearly all actives have a fitted effect of over 70% in size
# Target sequence (P83916 whole entry, looked up): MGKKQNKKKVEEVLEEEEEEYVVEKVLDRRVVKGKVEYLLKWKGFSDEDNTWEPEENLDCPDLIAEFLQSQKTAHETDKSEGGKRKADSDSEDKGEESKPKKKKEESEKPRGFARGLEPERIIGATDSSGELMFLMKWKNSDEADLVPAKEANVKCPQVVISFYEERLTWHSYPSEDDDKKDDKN
#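 HP1-beta protein (50 nM final) preincubated 30 min at room temperature with biotinylated H3(1-18)K9me3 peptide (50 nM) in PBS pH 7.4, 0.01% Tween-20, then compound added for 30 min. AlphaScreen streptavidin donor/nickel chelate acceptor beads (10 ug/mL final), 30 min dark, luminescence read.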
# PI5P4Ka inh = inhibitors of human PI5P4K alpha; P48426; PI5P4Kalpha enzyme, ADP-Glo luminescence, 60 min; active compounds read low; max response, %; 1.2% of 330,000 active; AID 652105; active = max response of -50% or lower; inconclusive = between -30% and -50%; inactive = -30% or higher; note: value at the top dose of about 77 µM; % is set by controls: 0 for no effect and ±100 for the full control effect
# Target sequence (P48426 whole entry, looked up): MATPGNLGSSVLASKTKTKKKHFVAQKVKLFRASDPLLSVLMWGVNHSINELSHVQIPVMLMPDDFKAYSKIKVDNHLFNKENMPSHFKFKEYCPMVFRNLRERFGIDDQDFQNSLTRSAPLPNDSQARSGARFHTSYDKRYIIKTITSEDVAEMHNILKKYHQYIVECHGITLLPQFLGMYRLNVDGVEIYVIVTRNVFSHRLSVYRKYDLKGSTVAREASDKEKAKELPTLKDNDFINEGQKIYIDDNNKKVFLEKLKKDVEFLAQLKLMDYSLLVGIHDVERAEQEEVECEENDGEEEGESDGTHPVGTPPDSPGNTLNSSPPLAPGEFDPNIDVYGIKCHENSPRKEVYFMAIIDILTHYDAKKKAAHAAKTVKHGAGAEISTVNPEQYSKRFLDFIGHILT
#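 Controls without substrate or without enzyme flank wells where PI5P4Kalpha converts substrate using 5 microM ATP (final). Incubation lasts 60 minutes at room temperature; ADP formed is read by ADP-Glo luminescence.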
# BAZ2B block = BAZ2B (human) inhibition | Q9UIF8 | AlphaScreen BAZ2B-H3K14Ac peptide displacement | Potency, µM (top dose mostly 114 µM), without a hit: at the top dose activity change, negative = inhibition, usual class: inhibitors | 4.4% of 360,000 active | AID 504333; note: potency is the fitted concentration of half-maximal effect; % is set by controls: 0 for no effect and ±100 for the full control effect; nearly all actives have a fitted effect of over 60% in size
#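 Inhibition is scored as reduced AlphaScreen emission. The BAZ2B/b-H3(5-23)K14Ac complex (50 nM each) in PBS pH 7.4, 0.01% Tween-20 meets compound (up to 110 uM) for 30 min at RT before bead addition.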
# Starred values were filed as active, the others as inactive; ? = inconclusive; nt = not tested or not shown; [ ] = another dose, or the depositor's remark. Only some compounds are listed: those with a hit (about 7% of all), similar ones and a draw of the others. Unless noted, calls come from the whole dose curve; as a rule, active = well fitted curve in the direction sought with a large enough effect; inconclusive = small, poorly fitted or top-dose-only effect, or another doubt; inactive = no such curve, though single readings can be large; an effect the other way counts as inactive or inconclusive.
SMILES,GCN5L2 inh,PLK1 PBD block,JMJD2A Tudor,HP1b chromo inh,PI5P4Ka inh,BAZ2B block
COc1ccc(C(=O)NCC(=O)N2CCCC(C)C2)cc1OC (stereo not drawn),1.9%,-2.9%,-9.8%,15.6%,8.5,nt
Cc1ccc2c(c1)cc(CN(Cc1ccco1)C(=O)COc1ccccc1)c1nnnn12,-5.0%,23.8µM*,-32.1%[57.1 µM],?,-10.6,7.5%
CCN(CC)S(=O)(=O)c1ccc(N=Nc2cc(C)cc(Br)c2O)cc1,nt,-2.3%,?,?,3.2,nt
O=C(O)CSc1nnc(CNc2cccc(C(F)(F)F)c2)n1Cc1ccco1,-1.1%,-14.5%,-15.7%,45.1%,-71.1*,?
CCCc1cc(-c2n[nH]c(=S)n2CC)cs1,-8.6%,?,3.55µM*,-19.7%,-14.9,-36.9%
O=C1CCCC2=C1C(c1ccco1)Nc1ccc3ccccc3c12 (stereo not drawn),?,23.8µM*,39.8µM*,50.1µM*,-64.4*,12.6µM*
Cn1c(=O)c2c(ncn2CC(=O)N2CCN(C(=O)c3ccco3)CC2)n(C)c1=O,1.5%,-2.6%,-8.4%,35.1%,2.2,-30.2%
O=C1NC(=S)SC1=C1CCCCCC1,-8.4%,?,-19.0%,10.1%,-57.2*,?
COc1cccc(OCCOc2ccc(/C=C3\C(=N)N4N=C(S(C)(=O)=O)SC4=NC3=O)cc2OC)c1,-17.4%,?,56.2µM*,-2.9%,-13.8,79.4µM*
CCCCCCCCCCCCN1[C@@H](CC(=O)O)c2cc(C(F)(F)F)ccc2S1(=O)=O,nt,33.6µM*,?,43.3%,?,nt
Cc1nn(-c2ccc(N3CCCC3)nn2)c(C)c1CCC(=O)N1CCN(c2ccc(F)cc2)CC1,3.3%,nt,-14.7%,109.7%,nt,?
Cc1ccc(S(=O)(=O)Nc2ccc(NC(=O)CN3CCCCC3)cc2)cc1,0.1%,-3.0%,-16.2%,11.3%,1.9,10.1%
COc1ccc(F)cc1C(=O)C1CCCN(Cc2cnc(N3CCCC3)s2)C1 (stereo not drawn),-8.5%,-22.1%,-15.5%,11.4%[57 µM],0.2,-8.5%
CC1Cc2cc(S(=O)(=O)NCc3ccc(F)cc3)ccc2N1C(=O)C1CCC1 (stereo not drawn),-6.7%,nt,-14.4%,33.9%,nt,1.1%
O=C(O)c1cc(Br)ccn1,-3.3%,-3.9%,3.16µM*,7.4%,2.9,nt
Cc1ccc(-c2nnn(CC(=O)N(CCO)C(C(=O)NC3CCCCC3)c3ccncc3)n2)o1 (stereo not drawn),-0.9%,33.6µM*,-12.0%[11.4 µM],?,-4.3,-11.2%
CC1(c2nnnn2Cc2ccccc2)CCC(=O)N1C1CC1 (stereo not drawn),nt,-8.1%,nt,nt,3.2,nt
CCOc1ccc(NC(=O)NCc2cccnc2)cc1,?,26.7µM*,-14.1%,-7.9%,-7.5,1.2%
CN(C)CC(C)(C)CNC(=O)C1CCN(CCCc2ccccc2)CC1,-3.5%,-1.6%,56.2µM*,-14.9%,-0.4,-9.5%
Cc1cc(NC(=O)CCC(=O)N(Cc2ccco2)C2(C(=O)NC3CCCC3)CCCCC2)no1,-3.5%,-20.6%,89.1µM*,-8.3%,-3.6,2.1%
O=c1[nH]cc(Cc2ccccc2)c(=O)[nH]1,nt,1.2%,nt,nt,1.2,nt
Cc1ccccc1-c1n[nH]c(=S)n1Cc1ccccc1,-3.4%,-25.0%,?,16.8%,5.4,-16.4%
COc1ccc(-c2cc(C)nc3c(-c4ccc(OC)c(OC)c4)c(C)nn23)cc1,-10.7%,nt,28.2µM*,-19.7%,nt,20µM*
COc1c(O)c(=O)n2c3ccccc3c3ccnc1c32,-2.8%,-10.8%,?,-10.0%,-4.4,9.7%
CC1CCN(S(=O)(=O)c2ccc(NC(=O)CN3CCOCC3)cc2)CC1,-13.4%,-0.7%,-7.5%,23.0%,nt,-4.4%
SMILES,GCN5L2 inh,PLK1 PBD block,JMJD2A Tudor,HP1b chromo inh,PI5P4Ka inh,BAZ2B block
CCOC(=O)c1sc(N)nc1C(F)(F)F,nt,26.7µM*,-19.3%,?,-3.9,nt
O=C1N=c2ccc([N+](=O)[O-])cc2=C1c1sc(=O)[nH]c1O,-23.6%,3.36µM*,?,1.1%,-54.1*,0.1%
Cc1cc(Cl)c(OCCN2C(=O)NC(C)(C)C2=O)c(Br)c1,-7.9%,0.5%,9.5%,30.1%,4.5,0.8%
CN1/C(=C\C(=O)Nc2ccc(Cl)cc2)C(C)(C)c2ccccc21,-16.5%,-3.2%,-32.9%,18.7%,4.0,-31.5%
COc1ccc2nc3n(c(=O)c2c1)-c1ncccc1C(=O)NC3CC(C)C (stereo not drawn),nt,-2.3%,nt,nt,-2.7,nt
CCCS(=O)(=O)NC(=O)C1(C)CCN1C(=O)Cc1ccc(Cl)cc1Cl (stereo not drawn),nt,-9.4%,nt,nt,1.2,nt
O=C(/C=C/c1ccccc1)NCCS(=O)(=O)N1CCN(c2ccccc2F)CC1,?,-14.5%,-9.6%,32.5%,4.5,11.2%
CCc1nc(-c2cc(S(=O)(=O)N3CCN(c4ccccc4)CC3)ccc2OC)no1,-2.4%,nt,5.3%,37.2%,nt,-1.0%
CC1CCC(C(O)(C(=O)O)C2CCCCC2)CC1C (stereo not drawn),nt,0.1%,-17.4%,14.1%,5.5,nt
CC1Sc2ccc(C(=O)NCc3ccccn3)cc2NC1=O (stereo not drawn),-15.6%,16.8µM*,?,?,-25.4,-16.5%
CCCCn1nnnc1NCc1ccc(N2CCCC2)cc1,0.2%,-12.1%,?,-19.0%,-8.6,?
Cc1ccc(S(=O)(=O)CC(=O)Nc2nc3c(C)cc(C)cc3s2)cc1,-14.7%,nt,-24.7%,23.2%,nt,-14.0%
COc1ccc(CN2CCNC(=O)C2CC(=O)N2CCCCO2)cc1OC (stereo not drawn),-2.5%,-4.1%,-9.0%,26.4%,-4.3,-0.3%
O=[N+]([O-])c1ccc(N2CCN(C(=S)c3cccc([N+](=O)[O-])c3)CC2)cc1,-11.6%,2.38µM*,?,11.2µM*,?,56.2µM*
O=C(NC(=S)Nc1ccc(N2CCOCC2)c(Cl)c1)c1cccs1,-7.3%,-5.2%,?,-4.7%,-1.2,35.5µM*
Cc1cc(-c2ccc(C(C)C)c(S(=O)(=O)NCc3ccco3)c2)on1,-10.8%,?,-34.5%,22.7%,-22.8,50.1µM*
CSc1ccc(C2c3[nH]c4ccccc4c3CCN2C(=O)c2cc(C)n(C)n2)cc1 (stereo not drawn),-3.7%,nt,nt,nt,nt,?
Cc1ccc(NCc2ccccc2OCc2ccccc2F)cc1,-5.1%,-5.9%,?,-24.9%,20.9,?
O=C(O)C1CC(C(=O)O)SS1 (stereo not drawn),nt,-19.3%,31.6µM*,-6.3%,7.6,nt
CCCS(=O)(=O)Nc1ccc(Nc2c3ccccc3nc3ccccc23)c(OC)c1,nt,-0.1%,39.8µM*,?,-0.4,nt

# Bioassay records: PubChem BioAssay, National Center for Advancing Translational Sciences (NCATS)
